# Results: PubChem BioAssay AID588342 (National Center for Advancing Translational Sciences (NCATS), 2011)
# About 25,000 (6.9%) of roughly 360,000 compounds were called active. Not shown: some 9% with an inconclusive outcome. Many of the other results were omitted from the sample, so actives are more common in it than they were. Unmarked numbers belong to inactive results. Calls follow the shape of the dose curve; as a rule, active = well fitted inhibition curve with a large enough effect; inconclusive = small, poorly fitted or top-dose-only effect; inactive = flat fitted curve, though single readings scatter.
# Biological target: Luciferin 4-monooxygenase (Photinus pyralis) (UniProt P08659)
# Sequence (P08659 whole entry, looked up): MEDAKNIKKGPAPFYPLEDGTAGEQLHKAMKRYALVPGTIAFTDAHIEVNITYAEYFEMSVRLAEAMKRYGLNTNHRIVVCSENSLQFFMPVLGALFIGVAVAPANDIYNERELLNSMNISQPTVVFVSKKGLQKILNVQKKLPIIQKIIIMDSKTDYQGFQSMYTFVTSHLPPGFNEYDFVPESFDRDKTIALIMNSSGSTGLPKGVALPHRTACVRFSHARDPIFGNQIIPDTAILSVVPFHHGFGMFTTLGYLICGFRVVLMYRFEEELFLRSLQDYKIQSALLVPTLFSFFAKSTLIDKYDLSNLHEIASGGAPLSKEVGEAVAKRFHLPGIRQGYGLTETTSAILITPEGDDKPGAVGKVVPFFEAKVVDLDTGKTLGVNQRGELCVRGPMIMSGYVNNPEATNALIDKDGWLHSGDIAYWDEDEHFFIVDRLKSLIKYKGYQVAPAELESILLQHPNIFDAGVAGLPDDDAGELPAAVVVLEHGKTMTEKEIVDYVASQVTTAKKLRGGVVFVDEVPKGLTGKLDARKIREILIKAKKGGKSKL
# Assay: qHTS profiling assay for firefly luciferase inhibitor/activator using purifed enzyme and Km concentrations of substrates (counterscreen for miR-21 project); also: nearly all actives have a fitted effect of over 55% in size;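 as to activity change, negative = inhibition: plate controls were vehicle for no effect and reference inhibitor for full effect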
# Settings: purified FLuc, luminescence inhibition; series mostly up to 57.5 µM; activity change, negative = inhibition: at the top concentration
# Outline: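 Purified P. pyralis luciferase (10nM final) with 10uM D-luciferin and 10uM ATP (Km levels) in 50mM Tris acetate pH 7.5, 10mM Mg acetate, 0.01% Tween-20, 0.05% BSA; qHTS 6-point titration, ~60 µM downward; luminescence read.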
# Potency is read from the fitted curve at half-maximal effect.
Structure (SMILES),"activity change, negative = inhibition",Potency
CCCNC(=O)CCC(=O)N1Cc2ccccc2Oc2ncccc21,-0.325% (inactive),
COc1cccc(/C=C/c2ccc3ccccc3n2)c1OC(C)=O,,5.36 µM (active)
COc1ccc(CNC(=O)CSc2n[nH]c(-c3ccc(F)cc3)n2)cc1,-15.8% (inactive),
Cc1nnc(C)n1/N=C/c1ccc(C(C)C)cc1,-14.6% (inactive),
O=S(=O)(Nc1cccc(-c2ccc(N3CCOCC3)nn2)c1)c1ccc(Cl)c(Cl)c1,,5.36 µM (active)
Cc1ccc(CNC(=O)CSc2c(C)cnc3c2c(=O)n(C)c(=O)n3C)cc1,-0.897% (inactive),
CN(CC(=O)NC(=O)Nc1ccccc1F)Cc1ccccc1,-17.3% (inactive),
CC(=O)N(C)c1ccc(NC(=O)C(F)(F)F)cc1,0.386% (inactive),
Oc1ccc(/C=N/Nc2nc(-c3ccccc3F)nc3ccccc23)c(O)c1,,10.7 µM (active)
COc1ccc(C)cc1NC(=O)CCCN1C(=O)NC(C)(C)C1=O,5.36% (inactive),
COc1ccc(Cn2c(-c3ccc(Cl)cc3)c[n+]3ccccc23)cc1,,19 µM (active)
O=C(O)c1c(CNCc2cccc(F)c2)c2ccccc2n1Cc1ccccc1,-11.7% (inactive),
Cc1c(Cl)cccc1-c1ccc(CNCCCSc2nnnn2C)o1,-8.45% (inactive),
O=C(Nc1nnc(-c2ccccc2)o1)c1cc(-c2cccs2)nc2ccccc12,,19 µM (active)
CC(Oc1ccc(Br)cc1)C(=O)NC1CCCCCC1 (stereo not drawn),-13% (inactive),
Cc1ccc2nc(COc3ccccc3NC(=O)Nc3ccc(F)c(Cl)c3)cc(=O)n2c1,-18.2% (inactive),
Cc1c(/C=N\NC(=O)c2cc3ccccc3o2)c2ccccc2n1C,,9.53 µM (active)
CC(C)N(C(=O)CSc1nnc(NC2CC2)s1)c1ccccc1,1.23% (inactive),
CC1CCN(C(=S)c2cccc(O)c2)CC1,-1.03% (inactive),
COc1ccc(C2=CC(c3ccccc3Cl)n3nc(-c4ccc(Cl)cc4)nc3N2)cc1 (stereo not drawn),-4.89% (inactive),
CCOc1ccc(N(CC)S(=O)(=O)N2CCCC(C(=O)Nc3ccc(C(C)=O)cc3)C2)cc1 (stereo not drawn),2.45% (inactive),
CCOc1ccc(NC(=O)CN(Cc2ccccc2)S(=O)(=O)c2ccc(Cl)cc2)cc1,-5.84% (inactive),
Cc1cc(C)c(NC(=O)c2cc3sc(Cl)cc3n2C)c(C)c1,-8.09% (inactive),
COc1cc(/C=N/NC(=O)Nc2ccccc2)ccc1OCCOc1ccccc1C,3.18% (inactive),
COc1cc(SC)ccc1C(=O)N(Cc1ccccc1)c1ccccc1,1.81% (inactive),
CCOC(=O)c1ccc(NC(=O)C2CCN(S(=O)(=O)c3ccc4c(c3)CCCC(=O)N4)CC2)cc1,-2.69% (inactive),
CCOC(=O)c1nc(-c2ccc3c(c2)OCO3)[nH]c1C,,15.1 µM (active)

Structure (SMILES),"activity change, negative = inhibition",Potency
CC(=O)c1ccc(N2CCN(C(=O)CCc3ccccc3)CC2)cc1,-8.99% (inactive),
O=C1/C(=C/c2ccc(F)cc2)SC(=S)N1NS(=O)(=O)c1ccccc1,-13.4% (inactive),
C=CCNC(=O)/C=C/c1ccc(C(C)C)cc1,,19 µM (active)
Oc1ccccc1-c1nc(/C=C/c2ccc(F)cc2)no1,,0.757 µM (active)
Cc1cc(C)cc(NC(=O)CSc2ccccc2)c1,-4.76% (inactive),
CC(C)c1ccc(NC(=O)Cn2nnc(C(=O)NCCc3ccccc3)c2N)cc1,-5.02% (inactive),
CCOc1ccc(-c2nonc2NC(=O)c2oc3ccc(CC)cc3c2C)cc1,-1.22% (inactive),
Fc1ccc(CSc2nnc(-c3cc4c(s3)-c3ccccc3CC4)o2)cc1,-1.05% (inactive),
Cc1ccc(Cl)cc1NC(=O)COC(=O)CC(C)(C)C,-2.2% (inactive),
Cc1cc(C)c2oc(C(=O)Nc3ccc(S(=O)(=O)N(C)c4ccccc4)cc3)cc(=O)c2c1,5.08% (inactive),
CCN(CC(=O)Nc1ccc(NC(C)=O)cc1)C(=O)CSC(=S)N1CCCC1,-0.101% (inactive),
COc1ccc2oc(C(=O)NCc3ccco3)c(C)c2c1,,16.9 µM (active)
COc1ccc(C)cc1NC(=O)Nc1ccccc1SC,-11.6% (inactive),
COc1ccc(C(=O)C2CCCN(C(=O)c3cc(C)on3)C2)cc1F (stereo not drawn),-0.241% (inactive),
Cc1ccc(-n2c(SCC(=O)Nc3ccc4c(c3)OCO4)nnc2-c2ccoc2C)cc1,-0.842% (inactive),
COc1ccc(C(=O)NC(=S)NC2CCCCC2)cc1,,15.1 µM (active)
CCn1cc(C(=O)OCC(=O)Nc2cc(C)cc(C)c2)c(=O)c2ccc(C)nc21,-2.09% (inactive),
CN(c1cccc(NC(=O)Nc2ccc(Cl)cc2)c1)S(C)(=O)=O,,2.39 µM (active)
CCOc1cc(/C=C2\C(=N)N3N=C(C)SC3=NC2=O)ccc1OCCOc1ccccc1,1.67% (inactive),
O=C(Nc1cccc(NC(=O)c2ccco2)c1)c1cnccn1,-19.7% (inactive),
CC(OC(=O)/C=C/c1ccccc1)C(=O)Nc1ccc(C(N)=O)cc1 (stereo not drawn),0.893% (inactive),
Cc1ccc(NNC(=O)C2CCC2)cc1C,-2.48% (inactive),
CSc1nnc(NC(=O)c2nc(S(=O)(=O)Cc3ccc(C)cc3)ncc2Cl)s1,3.37% (inactive),
COc1cc(C(=O)Nc2ccc(OCc3cc(=O)n4cc(C)sc4n3)cc2)cc(OC)c1OC,-2.09% (inactive),
CCCn1nc(NC(=O)C(C)C)c2cc3cc(OC)ccc3nc21,-7.62% (inactive),
CCOC(=O)c1[nH]c(C)c(CCC(=O)NCc2ccccc2C)c1C,-6.99% (inactive),
